Screens as filed in PubChem.
Sampled rows, rich in hits. Any-hit rate of the full collection: about 6.2%.
KB-V1 MDR tox: KB-V1 MDR subline cytotoxicity | KB-V1 MDR cells viability, CellTiter-Glo, 72 h | Potency, µM (doses to about 46.1 µM), most hits filed as cytotoxic | 400,000 compounds, 3.4% hits; further: on the % scale 0 is the no-effect control and ±100 the full control effect; nearly all actives have a fitted effect of over 60% in size
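KB-V1 cells (P-gp-expressing MDR subline of KB-3-1) in phenol-red-free DMEM with 10% FBS were exposed to library compounds over a concentration series for 72 h at 37 degrees C. Viability read by CellTiter-Glo luminescence; concentration-effect curves fitted after normalization.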
HT1080 IDH1KD tx: kills HT-1080 cells with IDH1 knockdown; HT-1080 IDH1 knockdown viability, ATP luminescence, 48 h; Potency, µM (top dose mostly 46.1 µM), without a hit: at the highest dose activity, negative = toxicity, most hits filed as cytotoxic; 360,000 compounds, 2% hits;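 further: 0% = DMSO wells and -100% = cell-free medium wells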
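Using the IDH1-knockdown HT-1080 line run in the same batch and compound series as the NT line, viability after 48 h at 37 °C was determined by CellTiter-Glo luminescence and expressed as % activity.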
HT1080NT lethal: kills 2HG-producing HT-1080-NT fibrosarcoma cells; AID 686970; 360,000 compounds, 1.6% hits; Potency, µM (top dose mostly 46.1 µM), for the others: at the highest dose activity, negative = less viability, actives largely listed as cytotoxic; HT-1080-NT fibrosarcoma viability, CellTiter-Glo ATP luminescence, 48 h;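 further: NT is the 2HG producing partner of a matched IDH1 knockdown line; 0% = DMSO-treated cells and -100% = media-only wells without cells; nearly all actives have a fitted effect of over 55% in size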
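Viability of the 2HG-overproducing fibrosarcoma line after 48 hours of compound exposure at 37 degrees C was determined by luminescence with CellTiter-Glo, and concentration-effect curves were then fitted and categorized.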
KB-3-1 cytotox: kills parental KB-3-1 adenocarcinoma cells; AID 1347075; 400,000 compounds, 1.4% hits; Potency, µM (highest dose often 46.1 µM), usual class: cytotoxic; KB-3-1 viability, CellTiter-Glo ATP luminescence, 72 h; further: on the % scale 0 is the no-effect control and ±100 the full control effect; nearly all actives have a fitted effect of over 60% in size
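Here the drug-naive KB-3-1 line serves as comparator for MDR sub-line selectivity; cells received compound titrations, 72 h at 37 °C, then CellTiter-Glo readout.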
S2 tox: viability counter-screen for ATXN expression inhibitors; 400,000 compounds, 0.49% hits; Potency, µM (highest dose often 56.7 µM), most hits filed as cytotoxic; S2 cells (HEK-293 line with an ATXN2-luciferase reporter) viability, CellTiter-Fluor protease fluorescence, 24 h; AID 651635; further: nearly all actives have a fitted effect of over 40% in size
ATXN2 expr inh: ATXN2 expression inhibition; HEK-293 ATXN2-luciferase reporter, luminescence, 24 h; Potency, µM (series often up to 57 µM), for inactives: at the highest dose activity change, negative = inhibition, hits mostly inhibitors; 360,000 compounds, 0.72% hits; AID 1745845; further: on the % scale 0 is the no-effect control and ±100 the full control effect; nearly all actives have a fitted effect of over 55% in size
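ATXN2-luciferase reporter cells (luciferase flanked by upstream and downstream ATXN2 gene portions) were treated 24 h at 37 °C with compounds at up to 57 uM. SteadyGlo luminescence gave expression; GF-AFC fluorescence gave viability.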
The depositor's hits bear a star; i = inactive; u = inconclusive; x = not tested or not shown; [ ] = another dose, or the depositor's remark. The call rests on the fitted dose curve; in most records, active means well fitted curve in the direction sought with a large enough effect; inconclusive means small, poorly fitted or top-dose-only effect, or another doubt; inactive means no such curve, though single readings can be large; an effect the other way counts as inactive or inconclusive. Potency means the concentration at half of the fitted maximal effect.

SMILES	KB-V1 MDR tox	HT1080 IDH1KD tx	HT1080NT lethal	KB-3-1 cytotox	S2 tox	ATXN2 expr inh
Cc1ccc(Nc2cc(C)nn2-c2nc(C)cc(C)n2)cc1	i	u	u	u	i	u
CC1CCN(c2ncnc3c2nnn3C)CC1	i	x	x	i	x	x
CC1(C)CC(C(=O)N2CCOc3ccc(CN4CCN(Cc5ccccn5)CC4)cc3C2)CCO1 (centres undefined)	x	x	x	x	i	x
O=C(NCc1ccc(F)cc1)c1noc2c1CCCCC2	16.4µM*	0.9%	8.2%	i	i	32.9%
CCN(CC)CCNCC1C(=O)O[C@@H]2C[C@@]3(C)CCC[C@H](C)C3=C[C@H]12 (some centres undefined)	u	16.4µM*	u	u	i	-37.5%
CCC1NC(=O)c2cc3ccccc3cc2-n2c1nc1cc(F)ccc1c2=O (centres undefined)	u	2.8%	13.7%	i	i	-7.1%
CC(C)C1C(=O)N(Cc2cn(CCC3OCCO3)nn2)CCS(=O)(=O)N1Cc1ccc(-c2ccc(Cl)c(Cl)c2)cc1 (centres undefined)	i	18.4µM*	u	u	u	u
COc1cccc(C(C(=O)NC2CCCC2)N2CCN(c3ncccc3C#N)CC2)c1OC (centres undefined)	u	-0.7%	7.0%	i	x	x
CC1=C(C(=O)Nc2ccccc2C)C(c2ccco2)n2ncnc2N1 (centres undefined)	i	x	x	i	i	u
CSc1ccc(Cn2c(C)c(C(=O)NCCC#N)sc2=O)cc1	14.6µM*	u	-5.3%	u	i	-7.4%
COc1ccc(-c2csc(NC(=O)c3ccccc3NS(=O)(=O)c3ccc(C)cc3)n2)cc1	2.31µM*	u	u	2.59µM*	i	u
Cn1cc(-c2ccc3nnc(Sc4ccc5ncccc5c4)n3n2)cn1	x	x	x	x	x	-17.1%
C#CCOc1ccc(C2C3=C(COC3=O)Nc3cc4c(cc32)OCO4)cc1OC (centres undefined)	4.61µM*	0.092µM*	0.0461µM*	u	i	-25.9%
CC(C)c1ccc(N2C=Nc3ccc(C(C)C)cc3C2)cc1	i	23.1µM*	u	u	u	-20.6%
CCN(CC)C(=O)c1cccc(-c2csc(C(C)(O)c3cccc(F)c3)n2)c1 (centres undefined)	u	u	u	i	u	28.2µM*
Cc1noc(C)c1COc1ccccc1C(=O)N1CCN(c2cccc(Cl)c2)CC1	u	23.1µM*	23.1µM*	u	i	x
CCOc1ccc(CCNC(=O)C(O)c2ccccc2)cc1 (centres undefined)	i	-0.2%	5.7%	i	i	-0.8%
CC1CCCN(C(=O)Cn2c(-c3nonc3N)nc3ccccc32)C1 (centres undefined)	7.31µM*	-4.1%	9.5%	i	u	-10.7%
CC(=O)OCC#CCSc1nnc(-c2cccc(Br)c2)o1	i	x	x	i	i	12.4%
COc1cc(OC)c(NC(=O)C(C)n2c(=O)cc(-c3ccccc3)c3c(C)nn(C)c32)cc1Cl (centres undefined)	i	x	x	i	i	9.3%
CC(CCc1ccc(O)cc1)NC(c1ccccc1)c1ccc(Cl)cc1 (centres undefined)	i	7.31µM*	10.3µM*	i	u	u
O=C(c1ccc(CS(=O)c2cccc(Cl)c2)o1)N1CCN(C2CCCCC2)CC1 (centres undefined)	i	-12.3%	4.5%	i	i	8.5%
Cc1c(N)nc(C(CC(N)=O)NCC(N)C(N)=O)nc1C(=O)NC(C(=O)NC(C)C(O)C(C)C(=O)NC(C(=O)NCCc1nc(-c2nc(C(=O)NCCCN[C@@H](C)c3ccccc3)cs2)cs1)C(C)O)C(O[C@@H]1O[C@@H](CO)[C@@H](O)[C@H](O)[C@@H]1O[C@H]1O[C@H](CO)[C@@H](O)[C@H](OC(N)=O)[C@@H]1O)c1cnc[nH]1 (some centres undefined)	x	x	x	x	i	x
CC1Cc2ccccc2N1C(=O)CSc1nnnn1C (centres undefined)	i	-3.9%	-8.9%	i	i	-9.5%
Cc1ccc(-c2nnc(N3CCC(C(N)=O)CC3)s2)cc1	i	x	x	u	x	x
SMILES	KB-V1 MDR tox	HT1080 IDH1KD tx	HT1080NT lethal	KB-3-1 cytotox	S2 tox	ATXN2 expr inh
COc1cc(=O)n2c(c1C(=O)NCc1nonc1C)CCN(C(=O)c1cccc(C)c1C)CC2	x	x	x	x	i	x
O=C(Nc1cccc(/C=C/c2ccccn2)c1)c1ccc(-n2cncn2)c([N+](=O)[O-])c1	u	-25.5%	-13.8%	u	17.8µM*	u
Cc1ccc(N(C)S(=O)(=O)c2cccc(C(=O)N(C)Cc3cnn(-c4ccccc4)c3)c2)cc1	5.8µM*	u	-2.6%	i	u	-20.1%
Cc1c(Cl)ccc2c1NC(=O)[C@]21N[C@@H](Cc2ccccc2)[C@H]2C(=O)N(c3ccc(F)cc3)C(=O)[C@H]21	9.2µM*	u	-22.2%	u	u	-16.2%
COc1ccc(C(=O)NCCNC(=O)c2ccc(OC)cc2)cc1	i	0.2%	0.9%	u	i	-7.3%
CCc1cccc2c(CCO)c[nH]c12	x	x	x	x	i	17.5%
S=C(NNc1ccnc2cc(Cl)ccc12)Nc1ccccc1Cl	u	u	u	23.1µM*	u	u
O=S(=O)(Nc1nc2ccccc2nc1N1CCc2ccccc2C1)c1ccc(Cl)cc1	14.6µM*	-16.5%	-3.0%	14.6µM*	i	5.6%
CCC1(c2ccccc2)ON(c2c(Br)cccc2Br)C1=O (centres undefined)	u	18.4µM*	u	i	u	22.4µM*
c1ccc(COc2ccccc2CNC2CCCC2)cc1	u	-1.0%	-13.2%	i	i	-24.8%
CCN(CC)c1ccc(NC2=C(Cl)C(=O)c3ccccc3C2=O)cc1	u	u	u	u	10µM*	20µM*
FC(F)Sc1ccc(NC(=S)NC2CCCC2)cc1	u	-17.2%	-9.1%	i	i	28.3%
COc1cccc(NC(=S)N(CCc2c(C)[nH]c3ccc(C)cc23)Cc2cccs2)c1	u	-28.8%	-4.2%	16.4µM*	u	u
CCOC(=O)c1ccccc1NC(=O)CN1CCC(n2nnc3cc(F)ccc32)CC1	i	9.6%	20.2%	i	i	-2.3%
CCOC(=O)c1cnc2ccc(C)cc2c1Sc1ccc(F)cc1	u	u	u	u	i	15.8%
Cc1cc(-c2ccc(C)c(S(=O)(=O)N3CCCC(C)C3)c2)on1 (centres undefined)	i	x	x	u	x	x
COc1cc(Cl)c(C)cc1NC(=O)CN1C(=O)C2CCCCC2C1=O (centres undefined)	23.1µM*	-2.5%	0.8%	i	i	5.3%
CN1C2C=C3C(C#N)=C(N)C(C#N)(C#N)[C@H](c4c(F)cccc4F)[C@H]3C1CC2 (some centres undefined)	i	-13.0%[9.24 µM]	u	i	i	-13.5%
O=C1CC(c2nc3ccccc3n2CCC2CCCCC2)CN1c1ccccc1Cl (centres undefined)	u	x	x	i	i	5.2%
N#CC1=C(N)Oc2cc(N)ccc2C1C1CCCCC1 (centres undefined)	u	8.2µM*	20.6µM*	5.8µM*	i	-14.0%
